Compound activity (PubChem)
HGIII-sPLA2 inh = Blocks human group III sPLA2 activity; Q9NZ20; QFRET BODIPY PC-A2 liposome hydrolysis, fluorescence; inhibition, % at 12.2 µM; hit rate 0.56% among 370,000; AID 743126;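 active = inhibition above mean plus 3 SD of compounds lying within the high and low control bounds, cut at about 19% in these data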;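 note: 0% = median of test compound wells and 100% = no enzyme DMSO wells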
Cardio protect = myocardial damage modulation in H9c2 cells. H9c2 cardiomyocytes, H2O2 injury protection, ATPLite, 2 h. protection from H2O2 cell death, % at 20 µM. hit rate 0.63% among 360,000. AID 588492;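 active = compounds giving at least 50% protection of heart cells from peroxide-induced death in the single-dose screen, raw or plate-pattern-corrected value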;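 note: 0% = DMSO wells with peroxide and 100% = DMSO wells without peroxide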
Myeloid diff 2 = promotes myeloid progenitor differentiation | hit rate 1% among 360,000 | ER-HoxA9 myeloid progenitors, lysozyme-GFP differentiation, flow cytometry | calls only at 10 µM;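 active = normalized GFP-positive differentiation at or above the plate's own cutoff, the solvent-only control mean plus 3 SD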;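 note: cells exposed to compound for four days before flow analysis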
ABHD5 PLIN5 PPI = blocks binding of human ABHD5 to perilipin-5. Q00G26+Q8WTS1. Split G. princeps luciferase complementation, luminescence, 4 h. inhibition, % at 4 µM. hit rate 0.78% among 360,000. AID 602281;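 active = inhibition above the mean inhibition across every tested compound plus 3 SD, cut at about 22% in these data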;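 note: 0% = DMSO only wells and the 100% control is not disclosed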
Rtt109 Vps75 = C. albicans Rtt109 histone acetyltransferase inhibition. hit rate 0.16% among 330,000. inhibition, % at 34.9 µM. Q5AAJ8. purified Rtt109/Vps75, ThioGlo CoA-SH fluorescence, 4 h;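 active = inhibition of at least 50% in every replicate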
Target sequence (Q5AAJ8 whole entry, looked up): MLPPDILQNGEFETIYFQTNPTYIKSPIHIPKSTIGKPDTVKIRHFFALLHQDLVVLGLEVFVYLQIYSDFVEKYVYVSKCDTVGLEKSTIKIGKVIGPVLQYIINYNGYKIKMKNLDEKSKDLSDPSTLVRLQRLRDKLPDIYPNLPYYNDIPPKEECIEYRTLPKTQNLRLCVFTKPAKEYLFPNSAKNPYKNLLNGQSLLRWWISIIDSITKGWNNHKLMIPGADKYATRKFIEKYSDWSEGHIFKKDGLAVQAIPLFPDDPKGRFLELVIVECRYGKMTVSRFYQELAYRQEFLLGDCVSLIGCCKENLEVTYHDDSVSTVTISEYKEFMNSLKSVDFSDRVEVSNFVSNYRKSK
DAGLB inhibitor = diacylglycerol lipase beta (human) inhibition | Q8NCG7 | HEK293T DAGLB membrane lysate, EnzChek fluorogenic substrate | inhibition, % at 5.17 µM | hit rate 0.059% among 340,000; in the data active = inhibition above about 34%;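 note: 0% = enzyme with vehicle and 100% = wells lacking enzyme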
hGIII sPLA2 conf = human GIII-sPLA2 inhibition, confirmation; AID 743280; shares compounds with HGIII-sPLA2 inh; inhibition, % at 12.2 µM; recombinant hGIII-sPLA2, BODIPY PC-A2 QFRET fluorescence; hit rate 34% among 2,000;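 active = mean inhibition across triplicates above the hit cutoff set in the earlier primary screen, cut at about 19% in these data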;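 note: 0% = enzyme with DMSO and 100% = DMSO wells lacking enzyme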
535nm interf = 535nm fluorescence interference, HGIII-sPLA2 counter-screen; shares compounds with HGIII-sPLA2 inh; BODIPY FL product fluorescence interference, QFRET; inhibition, % at 12.2 µM; hit rate 8.5% among 2,000; AID 743282;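 active = average inhibition above the solvent-only control mean plus 3 SD, cut at about 6% in these data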;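 note: 0% = DMSO with substrate plus product and 100% = DMSO with substrate alone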
BODIPY interf DR = counter-screen for HGIII-sPLA2 inhibitors: 535nm fluorescence interference, dose response; shares compounds with HGIII-sPLA2 inh; BODIPY FL product fluorescence interference, cell-free; IC50, µM; 240 tested, under 10 active; AID 743455;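 active = IC50 at or below 10 µM; inactive = IC50 above 10 µM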
Active calls of the source: *; i = inactive; ? = inconclusive; . = not tested or not shown; ! = not active in a repeat. An excerpt weighted towards active compounds, which were near 2.9% of everything screened.

SMILES	HGIII-sPLA2 inh	Cardio protect	Myeloid diff 2	ABHD5 PLIN5 PPI	Rtt109 Vps75	DAGLB inhibitor	hGIII sPLA2 conf	535nm interf	others
O=C(CSc1nc2ccccc2n1-c1ccccc1)Nc1ncc(Cl)cc1Cl	-14	-4	i	3	3	-5	.	.
COc1ccc(C(CNC(=O)CNS(=O)(=O)c2ccc(NC(C)=O)cc2)N2CCOCC2)cc1 (stereo unspecified)	2	0	i	-10	-6	3	.	.
CC(C)(C)c1cc(C(=O)N/N=C/c2ccccc2O)n(-c2ccccc2)n1	28*	51*	?	-8	8	6	-4	-19
O=C(Nc1nc(-c2ccccn2)cs1)c1ccco1	20*	44	i	-4	-3	-3	2	-1
Cc1nn(C)c(C)c1S(=O)(=O)N(CC(=O)NCCCOC(C)C)c1ccc(C(C)C)cc1	3	1	i	-1	-3	1	.	.
Cc1ccc(/C=N/n2c(-c3cccnc3)n[nH]c2=S)s1	28*	2	i	-2	-3	2	19*	-4
CCN1C[C@@H]2[C@@H]3C(=O)N(Cc4ccccc4)C(=O)[C@@H]3[C@](CC)(C1=O)N2C(=O)c1ccc(C(F)(F)F)cc1	-5	-3	i	-4	1	-3	.	.
Cc1cc(C(=O)NN=Cc2ccccc2C(=O)O)n[nH]1	0	.	.	.	.	.	.	.
CCOc1ccc(CCNc2nc3ccc(C)cc3n3cnnc23)cc1OCC	11	6	i	4	4	-2	.	.
CC1c2[nH]c3ccccc3c2C[C@H]2C(=O)N(CCO)CC(=O)N12 (stereo partly specified)	15	-1	i	-5	4	-2	.	.
CC(C)CN(C(=O)COC(=O)CCc1nc2ccccc2s1)c1c(N)n(Cc2ccccc2)c(=O)[nH]c1=O	19*	-2	.	4	-1	0	9	-9
O=C(CSc1ccc2ccccc2n1)Nc1nsc(-c2ccc(Cl)cc2)n1	2	0	i	-1	2	1	.	.
NC(N)=N/N=C(\N=Nc1ccccc1)c1ccc(Cl)cc1	27*	-19	?	-4	-15	11	34*	2	BODIPY interf DR=>122
CCCn1c(=S)[nH]c2cc(Cl)ccc21	21*	0	i	-4	1	-2	9	-5
O=C(CNS(=O)(=O)c1ccccc1)OCC(=O)c1ccc(Br)cc1	0	1	i	1	11	-2	.	.
C[C@H](CO)N1C[C@H](C)[C@@H](CN(C)Cc2ccc(C(=O)O)cc2)Oc2c(cccc2N(C)C)C1=O	-4	0	i	3	-7	1	.	.
N#C/C(=C(/O)COc1ccccc1)c1nc2ccccc2s1	-6	-20	i	0	0	8	.	.
O=C(NNc1ccccc1[N+](=O)[O-])Nc1ccc(Cl)c(Cl)c1	27*	-25	i	-1	-17	-1	28*	9.8*
CCOC(=O)c1sc(NC(=S)NC(=O)C2CC2)cc1C	21*	-2	i	-2	7	-5	7	-3
CCCS(=O)(=O)c1nc(S(=O)(=O)c2ccc(C)cc2)c(N2CC(C)OC(C)C2)s1 (stereo unspecified)	0	1	i	1	-12	-3	.	.
O=C(COC(=O)/C=C/c1ccc(Cl)cc1)Nc1ccc2c(c1)OCCO2	22*	0	i	4	4	0	13	-4
C=C(C(=O)c1ccccc1)C(c1ccccc1)C(C)C(=O)c1ccccc1 (stereo unspecified)	2	-13	i	3	9	-1	.	.
CC(C)CC(=O)c1c[nH]c(C(=O)NCc2cccnc2)c1	7	-3	i	7	5	-2	.	.
COc1cccc(-c2csc(N3CCN(C(=S)Nc4ccccc4)CC3)n2)c1	19*	-1	i	-1	-4	-1	11	-4
CCCOc1ccc(C(=O)NC(=S)Nc2nc3ccccc3s2)cc1	26*	-11	i	-8	-6	-3	2	-2
SMILES	HGIII-sPLA2 inh	Cardio protect	Myeloid diff 2	ABHD5 PLIN5 PPI	Rtt109 Vps75	DAGLB inhibitor	hGIII sPLA2 conf	535nm interf	others
Cc1ccn2c(Nc3ccc4c(c3)OCO4)c(-c3ccccn3)nc2c1	3	9	i	-10	1	3	.	.
CCOC(=O)C1=CN(Cc2cccc(F)c2)S(=O)(=O)N(C)C1c1ccccc1 (stereo unspecified)	-1	-8	i	-7	-1	-4	.	.
CCNC(=S)NNC(=O)CSc1nc2ccccc2c(=O)n1-c1ccc(Cl)cc1	32*	.	.	.	.	.	25*	4
COc1ccc(CCN(C)c2ccc(S(=O)(=O)N3CCCC3)cc2[N+](=O)[O-])cc1OC	2	-5	i	7	6	8	.	.
Cc1cc(C)[n+]2n1C(=O)C(c1ccccc1)=C2[O-]	21*!	10	i	1	-11	7	5	0
c1ccc2[nH]c(SCc3cn4cccnc4n3)nc2c1	23*	-3	i	2	3	0	-4	-7
CSC1=N/C(=C/c2cccnc2)C(=O)N1Cc1ccc(Cl)cc1	32*	-4	i	-2	2	-1	3	-14
Oc1c(C=C2N=c3ccccc3=N2)sc(=S)n1C1CCCCC1	20*!	1	i	0	7	2	-5	-1
Cn1ncc(Br)c1C(=O)N1CCOCC1	20*	2	i	1	-6	-3	-6	-1
CCC(C)[C@H](NC(=O)[C@H](Cc1ccccc1)NC(=O)OC(C)(C)C)C(=O)NCc1ccccc1Br (stereo partly specified)	20*	.	.	.	.	.	-2	-18
Cc1ccccc1OCC(=O)NNC(=O)CN1C(=O)c2ccccc2C1=O	3	7	i	1	-4	1	.	.
CC(C)(C)n1cnc2cc(NC(=O)c3cccs3)ccc21	-1	-22	i	2	8	0	.	.
Oc1ccc(CCc2ccccc2)c2cccnc12	26*	.	.	.	.	.	21*	-3
Cc1ccc(-n2ncc3c2CC(C)(C)CC3NC(=O)CCCN2CCCC2=O)cc1 (stereo unspecified)	3	5	i	-2	-4	-2	.	.
O=C(CSc1cccc[n+]1[O-])Nc1cc([N+](=O)[O-])ccc1Cl	-2	0	i	-10	5	1	.	.
COc1ccc(NC2CS(=O)(=O)CC2NCc2ccccc2)cc1 (stereo unspecified)	21*	-3	i	-1	-6	-1	5	-5
CCc1ccc([C@H]2C(C(=O)O)=C[C@@H](C(C)(C)C)N2S(=O)(=O)c2ccc(C)cc2)cc1	-10	-2	i	4	4	10	.	.
N/C(=N\OC(=O)CCC1CCCC1)c1cccc([N+](=O)[O-])c1	21*	-10	i	5	1	-8	6	-8
Cc1ccc2nc(CSc3nnc(Nc4ccccc4C)s3)cc(=O)n2c1	1	-1	i	4	-11	2	.	.
COc1ccc(-n2c(-c3cc(-c4ccccc4)sc3N)n[nH]c2=S)cc1	27*	6	i	-6	-2	2	21*	10*
